Test results from PubChem BioAssay (EPA / NIEHS).
Where “and” joins values, the source holds several entries; their conditions need not be identical. Equal values may be shown once. Inconclusive results are not listed. Calls of active or inactive are those of the source. Rule for the calls, unless noted: active = hit-call score of the fitted dose curve at least 0.9, where 1 is the maximum; inconclusive = response in the unintended direction; inactive = score below 0.9.

Target: Estrogen receptor (Homo sapiens) (UniProt P03372)
Sequence (P03372 whole entry, looked up): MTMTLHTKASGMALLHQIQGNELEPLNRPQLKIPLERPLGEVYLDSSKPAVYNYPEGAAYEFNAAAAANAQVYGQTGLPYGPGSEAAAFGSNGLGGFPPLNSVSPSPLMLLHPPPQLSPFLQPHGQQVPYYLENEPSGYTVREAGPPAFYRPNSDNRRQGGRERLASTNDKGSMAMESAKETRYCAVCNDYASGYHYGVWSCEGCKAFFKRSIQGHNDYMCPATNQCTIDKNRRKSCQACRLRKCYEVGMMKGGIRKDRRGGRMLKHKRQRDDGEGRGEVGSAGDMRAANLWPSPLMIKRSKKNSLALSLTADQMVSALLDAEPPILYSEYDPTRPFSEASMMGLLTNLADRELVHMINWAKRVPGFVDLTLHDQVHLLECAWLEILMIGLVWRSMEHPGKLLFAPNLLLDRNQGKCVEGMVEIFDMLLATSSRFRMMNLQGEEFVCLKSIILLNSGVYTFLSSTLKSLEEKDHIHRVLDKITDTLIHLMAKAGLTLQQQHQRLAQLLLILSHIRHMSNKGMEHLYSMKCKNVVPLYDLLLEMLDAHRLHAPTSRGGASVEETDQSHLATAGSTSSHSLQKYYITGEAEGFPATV
Experiment: CCTE_Deisenroth_AIME_96WELL_LUC_Active: CCTE's 96-well Estrogen Receptor Transactivation Assay with AIME metabolic competence (ERTA luciferase; metabolism positive), Deisenroth Lab (AID 2284023)
Experimental: CCTE_Deisenroth_AIME_96WELL (AIME metabolism assay) is a cell-based, single-readout assay that uses VM7Luc4E2, a human mammary gland/breast cell line, with measurements taken at 24 hour after chemical dosing in a 96-well plate.CCTE_Deisenroth_AIME_96WELL_LUC_Active is one of four assay components measured or calculated from the CCTE_Deisenroth_AIME_96WELL assay. It is designed to make measurements of luciferase induction, a form of inducible reporter, as detected with bioluminescence signals by luciferase-coupled ATP quantitation technology.CCTE_Deisenroth_AIME_96WELL_LUC_Active is a component of the CCTE_Deisenroth_AIME_96WELL assay that measures the effect of retroftting the VM7Luc ERTA assay with the Alginate Immobolization of Metabolic Enzymes (AIME) metabolism method. AIME is optimized to impart phase I hepatic metabolism using phenobarbital/beta-naphthoflavone induced hepatic S9 from male Sprague Dawley rats. Parent chemicals are incubated for 2 hours in the AIME assay prior to transfer to the VM7Luc ERTA assay plate. […] This endpoint evaluates reporter induction in metabolism positive mode. Using a type of inducible reporter in VM7Luc cells, gain-of-signal activity can be used to understand changes in the reporter gene as they relate to xenobiotic metabolism and the gene ESR1. This assay endpoint, CCTE_Deisenroth_AIME_96WELL_LUC_Active, was analyzed in the positive analysis fitting direction relative to 17beta-estradiol as the positive control in the ERTA assay. To generalize the intended target to other relatable targets, this assay endpoint is annotated to the nuclear receptor intended target family, where the subfamily is steroidal.
The AIME procedure consists of a preparative "pre-stamping" step using a barium chloride/poly-L-lysine (PLL) solution followed by "stamping" the lid in alginate-hepatic S9 (metabolism positive) or alginate-water (metabolism negative) to form microspheres. Once stamping is completed, the AIME lids are placed in duplicate microplates (metabolism positive or negative) containing chemical solutions and incubated for two hours to facilitate metabolic reactions. The conditioned medium, containing parent chemical or metabolites, is then transferred to the cell-based VM7Luc Estrogen Receptor Transactivation Assay (ERTA) for 24 hours. A typical experimental design tests a 10-point concentration series (0.002 - 200 uM) for 8 compounds (96-well format)1 or 32 compounds (384-well format)2 in single technical replicate. AIME assay controls include trans-stilbene (bioactivated control) and ethylparaben (bioinactivated control). […] Experiments typically comprise a minimum of four experimental replicates (n=4).

Compound | AC50 | outcome
C(#Cc1ccccc1)c1ccccc1 | 32.3 µM (active) | –
Oc1ccccc1Cc1ccccc1 | 27.7 µM (active) | –
c1ccc(CCCc2ccccc2)cc1 | – | inactive
C/C(=C\c1ccccc1)c1ccccc1 | 20.6 µM (active) | –
c1ccc([C@H]2O[C@H]2c2ccccc2)cc1 | 66.7 µM (active) | –
O=C(C=Cc1ccccc1)c1ccccc1 | 31.9 µM (active) | –
COc1ccc(C=Cc2ccc(OC)cc2)cc1 | – | inactive

Target: Estrogen receptor (Homo sapiens) (UniProt P03372)
Experiment: CCTE_Deisenroth_AIME_96WELL_LUC_Inactive: CCTE's 96-well Estrogen Receptor Transactivation Assay without AIME metabolic competence (ERTA luciferase; metabolism negative), Deisenroth Lab (AID 2284025)
How it was run: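 VM7Luc4E2 breast cells, luciferase read 24 h after dosing with medium pre-incubated 2 h on alginate-water lids (metabolism negative). 10-point series 0.002–200 uM, single technical replicate, n≥4; fit relative to 17beta-estradiol.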

Compound | AC50 | outcome
C(#Cc1ccccc1)c1ccccc1 | 28.5 µM (active) | –
Oc1ccccc1Cc1ccccc1 | 27.7 µM (active) | –
c1ccc(CCCc2ccccc2)cc1 | 37.4 µM (active) | –
C/C(=C\c1ccccc1)c1ccccc1 | 37.2 µM (active) | –
c1ccc([C@H]2O[C@H]2c2ccccc2)cc1 | 72.1 µM (active) | –
O=C(C=Cc1ccccc1)c1ccccc1 | 28.2 µM (active) | –
COc1ccc(C=Cc2ccc(OC)cc2)cc1 | – | inactive

Tested on: not listed separately
Experiment: CCTE_Deisenroth_AIME_96WELL_CTox_Active: Cytotoxicity Assessment (CTOX) in CCTE's 96-well Estrogen Receptor Transactivation Assay with AIME metabolic competence (metabolism positive), Deisenroth Lab (AID 2284028)
How it was run: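 Chemicals (0.002–200 uM) were first incubated 2 h with alginate-immobilized phenobarbital/beta-naphthoflavone-induced male rat liver S9; conditioned medium then went onto VM7Luc4E2 cells for 24 h, with viability read by protease-substrate fluorescence, fitted bidirectionally.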

Compound | AC50 | outcome
Oc1ccccc1Cc1ccccc1 | 162 µM (active) | –
c1ccc(CCCc2ccccc2)cc1 | – | inactive
c1ccc([C@H]2O[C@H]2c2ccccc2)cc1 | – | inactive
CC/C(=C(\c1ccc(O)cc1)c1ccc(OCCN(C)C)cc1)c1ccccc1 | 57.8 µM (active) | –
O=C(C=Cc1ccccc1)c1ccccc1 | – | inactive
COc1ccc(C=Cc2ccc(OC)cc2)cc1 | – | inactive

Tested on: not listed separately
Experiment: CCTE_Deisenroth_AIME_96WELL_CTox_Inactive: Cytotoxicity Assessment (CTOX) in CCTE's 96-well Estrogen Receptor Transactivation Assay without AIME metabolic competence (metabolism negative), Deisenroth Lab (AID 2284029)
Experimental: CCTE_Deisenroth_AIME_96WELL (AIME metabolism assay) is a cell-based, single-readout assay that uses VM7Luc4E2, a human mammary gland/breast cell line, with measurements taken at 24 hour after chemical dosing in a 96-well plate.CCTE_Deisenroth_AIME_96WELL_CTox_Inactive is one of four assay components measured or calculated from the CCTE_Deisenroth_AIME_96WELL assay. It is designed to make measurements of a protease substrate, a type of viability indicator, as detected with substrate cleavage to a fluorescent probe in living cells.CCTE_Deisenroth_AIME_96WELL_CTox_Inactive is a component of the CCTE_Deisenroth_AIME_96WELL assay that measures the effect of retroftting the VM7Luc ERTA assay with the Alginate Immobolization of Metabolic Enzymes (AIME) metabolism method. AIME is optimized to impart phase I hepatic metabolism using phenobarbital/beta-naphthoflavone induced hepatic S9 from male Sprague Dawley rats. Parent chemicals are incubated for 2 hours in the AIME assay prior to transfer to the VM7Luc ERTA assay plate. […] This endpoint evaluates cytotoxicity in metabolism negative mode. Using a type of flourescent probe in VM7Luc cells, loss-of-signal activity can be used to understand loss of viability. This assay endpoint, CCTE_Deisenroth_AIME_96WELL_CTox_Inactive, was analyzed with bidirectional fitting in the ERTA assay.
The AIME procedure consists of a preparative "pre-stamping" step using a barium chloride/poly-L-lysine (PLL) solution followed by "stamping" the lid in alginate-hepatic S9 (metabolism positive) or alginate-water (metabolism negative) to form microspheres. Once stamping is completed, the AIME lids are placed in duplicate microplates (metabolism positive or negative) containing chemical solutions and incubated for two hours to facilitate metabolic reactions. The conditioned medium, containing parent chemical or metabolites, is then transferred to the cell-based VM7Luc Estrogen Receptor Transactivation Assay (ERTA) for 24 hours. A typical experimental design tests a 10-point concentration series (0.002 - 200 uM) for 8 compounds (96-well format)1 or 32 compounds (384-well format)2 in single technical replicate. AIME assay controls include trans-stilbene (bioactivated control) and ethylparaben (bioinactivated control). ERTA assay plate controls include 17-beta estradiol (positive control) and DMSO (solvent control). Experiments typically comprise a minimum of four experimental replicates (n=4).

Compound | AC50 | outcome
Oc1ccccc1Cc1ccccc1 | 175 µM (active) | –
c1ccc([C@H]2O[C@H]2c2ccccc2)cc1 | – | inactive
CC/C(=C(\c1ccc(O)cc1)c1ccc(OCCN(C)C)cc1)c1ccccc1 | 57.6 µM (active) | –
O=C(C=Cc1ccccc1)c1ccccc1 | 114 µM (active) | –
COc1ccc(C=Cc2ccc(OC)cc2)cc1 | – | inactive

Tested on: not listed separately
Experiment: CCTE_Shafer_MEA_dev_firing_rate_mean: CCTE's Neural Network Formation Assay for Mean Firing Rate, Shafer Lab (AID 2284031; active = hit-call score of the fitted dose curve at least 0.9, where 1 is the maximum; inactive = score below 0.9;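 for AC50: curve fitted for loss of firing so AC50 reflects decreased mean firing rate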)
How it was run: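 Primary rat cortical neurons on 48-well, 16-electrode MEAs (PEI-coated, laminin at plating), exposed from day 0 with compound renewed at DIV 5 and 9. Spikes recorded DIV 5, 7, 9, 12; well-mean firing rate collapsed to trapezoidal AUC, loss-of-signal vs DMSO.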

Compound | AC50 | outcome
BrC1CC(Br)CC(Br)CC(Br)CC(Br)CC(Br)C1 (stereo not drawn) | 8.92 µM (active) | –
CC(CNC(=S)[S-])NC(=S)[S-].[Zn+2] (stereo not drawn) | 6.97 µM (active) | –
CC(=O)N[C@@H](CC(=O)O)C(=O)O | – | inactive
CC(C)c1nn(C(=O)NC(C)(C)C)c(=O)n1N | – | inactive
Cc1[nH]n(C)c(=O)c1C(=O)c1ccc(C(F)(F)F)cc1S(C)(=O)=O | – | inactive
Brc1cc(Br)c(Oc2cc(Br)c(Br)cc2Br)cc1Br | – | inactive
F | – | inactive
[O]=[V]([OH])([OH])[OH] | – | inactive
CCCCCC(C)(CC)C(=O)NC (stereo not drawn) | – | inactive
C[C@@H]1CCO[C@H]2Cn3cc(C(=O)NCc4ccc(F)cc4F)c(=O)c(O)c3C(=O)N12 | 2.57 µM (active) | –
CN(C)CCCn1cc(C2=C(c3c[nH]c4ccccc34)C(=O)NC2=O)c2ccccc21 | 1.97 µM (active) [middle of 4 runs] | –
CCCCCC=C(C)C(CC)CCO (stereo not drawn) | – | inactive
CCc1ccccc1 | – | inactive
C[C@@H]1CC[C@@H](C(C)(C)O)[C@H](O)C1 | – | inactive
CC(C)O | – | inactive

Tested on: not listed separately
Experiment: CCTE_Shafer_MEA_dev_per_burst_spike_percent: CCTE's Neural Network Formation Assay for Percent of Spikes in a Burst, Shafer Lab (AID 2284032; active = hit-call score of the fitted dose curve at least 0.9, where 1 is the maximum; inactive = score below 0.9;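 for AC50: fitted as a decrease in burst spike percentage below DMSO baseline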)
How it was run: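 Rat primary cortical neurons on 16-electrode MEA wells, dosed from plating day 0 for 12 days with renewal on DIV 5 and 9; spikes-in-bursts percentage averaged over bursting electrodes, collapsed as AUC across days 5, 7, 9, 12; loss direction versus DMSO.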

Compound | AC50 | outcome
BrC1CC(Br)CC(Br)CC(Br)CC(Br)CC(Br)C1 (stereo not drawn) | 4.4 µM (active) | –
CC(CNC(=S)[S-])NC(=S)[S-].[Zn+2] (stereo not drawn) | 17.4 µM (active) | –
CC(=O)N[C@@H](CC(=O)O)C(=O)O | – | inactive
CC(C)c1nn(C(=O)NC(C)(C)C)c(=O)n1N | – | inactive
Cc1[nH]n(C)c(=O)c1C(=O)c1ccc(C(F)(F)F)cc1S(C)(=O)=O | – | inactive
Brc1cc(Br)c(Oc2cc(Br)c(Br)cc2Br)cc1Br | – | inactive
F | – | inactive
[O]=[V]([OH])([OH])[OH] | 15 µM (active) | –
CCCCCC(C)(CC)C(=O)NC (stereo not drawn) | 74.5 µM (active) | –
C[C@@H]1CCO[C@H]2Cn3cc(C(=O)NCc4ccc(F)cc4F)c(=O)c(O)c3C(=O)N12 | 1.64 µM (active) | –
CN(C)CCCn1cc(C2=C(c3c[nH]c4ccccc34)C(=O)NC2=O)c2ccccc21 | 4.52 µM (active) and 2.95 µM (active) and 5 µM (active) | –
CCCCCC=C(C)C(CC)CCO (stereo not drawn) | – | inactive
CCc1ccccc1 | – | inactive
C[C@@H]1CC[C@@H](C(C)(C)O)[C@H](O)C1 | – | inactive
CC(C)O | 10.2 µM (active) | –

Tested on: not listed separately
Experiment: CCTE_Shafer_MEA_dev_active_electrodes_number: CCTE's Neural Network Formation Assay for Number of Active Electrodes, Shafer Lab (AID 2284040);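 for AC50: potency for loss of active electrodes versus DMSO so lower counts are hits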
How it was run: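 Rat cortical primary cultures, 1.5 x 10^5 cells/well, PEI-coated MEA, laminin drop. Continuous exposure DIV 0–12; full media/compound change DIV 5, 9. Readout: electrodes with mean firing ≥5 spikes/min; AUC across days; loss vs DMSO.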

Compound | AC50 | outcome
BrC1CC(Br)CC(Br)CC(Br)CC(Br)CC(Br)C1 (stereo not drawn) | 6.75 µM (active) | –
CC(CNC(=S)[S-])NC(=S)[S-].[Zn+2] (stereo not drawn) | 16.8 µM (active) | –
CC(C)c1nn(C(=O)NC(C)(C)C)c(=O)n1N | – | inactive
Cc1[nH]n(C)c(=O)c1C(=O)c1ccc(C(F)(F)F)cc1S(C)(=O)=O | – | inactive
Brc1cc(Br)c(Oc2cc(Br)c(Br)cc2Br)cc1Br | – | inactive
[O]=[V]([OH])([OH])[OH] | 15 µM (active) | –
CCCCCC(C)(CC)C(=O)NC (stereo not drawn) | 50 µM (active) | –
C[C@@H]1CCO[C@H]2Cn3cc(C(=O)NCc4ccc(F)cc4F)c(=O)c(O)c3C(=O)N12 | 1.46 µM (active) | –
CN(C)CCCn1cc(C2=C(c3c[nH]c4ccccc34)C(=O)NC2=O)c2ccccc21 | 4.2 µM (active) [middle of 4 runs] | –
CCCCCC=C(C)C(CC)CCO (stereo not drawn) | – | inactive
CCc1ccccc1 | – | inactive
C[C@@H]1CC[C@@H](C(C)(C)O)[C@H](O)C1 | – | inactive
CC(C)O | 7.59 µM (active) | –
